BAZ2B block = BAZ2B (human) inhibition; AlphaScreen BAZ2B-H3K14Ac peptide displacement; 4.4% of 360,000 active; Potency, µM (highest dose often 114 µM), for inactives: top-dose activity change, negative = inhibition, actives largely listed as inhibitors; further: on the % scale 0 is the no-effect control and ±100 the full control effect; nearly all actives have a fitted effect of over 60% in size
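Complex of BAZ2B and biotin-H3K14Ac (50 nM apiece) forms over 30 min at RT, then faces library compounds up to 110 uM for another 30 min; AlphaScreen beads added, 20 min dark incubation, luminescence read.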
JMJD2A Tudor inh = inhibitors of human JMJD2A Tudor domain; O75164; AlphaScreen JMJD2A-Tudor / H3K4me3 peptide binding; Potency, µM (series often up to 114 µM), for inactives: top-dose activity change, negative = inhibition, most hits filed as inhibitors; 4.4% of 390,000 active; AID 504339; further: on the % scale 0 is the no-effect control and ±100 the full control effect; nearly all actives have a fitted effect of over 50% in size
Target sequence (O75164 whole entry, looked up, the tested form may be a part): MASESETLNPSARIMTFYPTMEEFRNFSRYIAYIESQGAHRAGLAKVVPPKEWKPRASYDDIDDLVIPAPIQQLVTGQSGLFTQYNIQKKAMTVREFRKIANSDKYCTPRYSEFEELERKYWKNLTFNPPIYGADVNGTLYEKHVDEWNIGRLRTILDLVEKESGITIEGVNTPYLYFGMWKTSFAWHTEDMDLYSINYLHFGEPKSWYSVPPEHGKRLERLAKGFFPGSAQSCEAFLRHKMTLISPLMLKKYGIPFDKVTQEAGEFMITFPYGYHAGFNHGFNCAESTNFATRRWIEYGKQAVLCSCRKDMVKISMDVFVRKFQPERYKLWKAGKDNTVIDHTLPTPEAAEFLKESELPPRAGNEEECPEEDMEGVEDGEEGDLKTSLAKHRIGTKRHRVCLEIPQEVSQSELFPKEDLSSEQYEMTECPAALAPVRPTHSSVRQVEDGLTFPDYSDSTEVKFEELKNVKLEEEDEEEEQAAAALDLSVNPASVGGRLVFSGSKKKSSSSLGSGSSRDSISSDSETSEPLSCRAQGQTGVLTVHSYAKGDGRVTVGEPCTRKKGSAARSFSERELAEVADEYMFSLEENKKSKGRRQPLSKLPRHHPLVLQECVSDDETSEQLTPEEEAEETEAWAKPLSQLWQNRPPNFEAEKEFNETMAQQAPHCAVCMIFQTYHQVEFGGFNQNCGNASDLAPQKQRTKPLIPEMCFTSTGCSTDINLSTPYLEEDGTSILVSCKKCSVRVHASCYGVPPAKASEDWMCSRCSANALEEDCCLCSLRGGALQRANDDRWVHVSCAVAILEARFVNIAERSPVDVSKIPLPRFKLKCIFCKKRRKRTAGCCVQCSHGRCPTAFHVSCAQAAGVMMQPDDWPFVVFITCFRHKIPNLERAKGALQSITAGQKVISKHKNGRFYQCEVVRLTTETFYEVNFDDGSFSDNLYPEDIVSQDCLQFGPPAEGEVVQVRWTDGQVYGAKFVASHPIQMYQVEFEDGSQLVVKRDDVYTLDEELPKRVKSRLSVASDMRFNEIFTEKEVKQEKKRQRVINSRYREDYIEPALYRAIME
G9a block = inhibitors of human histone lysine methyltransferase G9a; Potency, µM (series often up to 102 µM), for the others: at the highest dose activity, negative = inhibition, usual class: inhibitors; G9a H3K9 monomethylation, AlphaScreen, 2 h; Q96KQ7; 8.8% of 350,000 active; further: on the % scale 0 is the no-effect control and ±100 the full control effect; nearly all actives have a fitted effect of over 75% in size
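Chemiluminescent proximity detection of H3K9 monomethylation, read after 10 min bead incubation in the dark. Reaction: 20 nM G9a, 500 nM biotin-H3K9 peptide, 20 uM SAM cofactor, 2 h, room temperature, following 15 min enzyme-compound preincubation.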
Sfp PPTase inh = blocks B. subtilis Sfp PPTase activity; Q9F4F7; 3.5% of 310,000 active; AID 1490; Potency, µM, inactives show largest response in the series, negative = inhibition, usual class: inhibitors; Biochemical Sfp PPTase activity, qHTS;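 further: the enzyme is Sfp with the accession as filed and its product quenches rhodamine fluorescence; 0% = enzyme reaction without inhibitor and -100% = no enzyme wells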
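Reaction rates are the 30-min fluorescence difference (ex 525, em 598 nm) in wells containing 15 nM Sfp, 5 uM rhodamine-CoA and 12.5 uM BHQ-2-YbbR at pH 7.6 with 10 mM MgCl2.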
L3MBTL1 block = blocks human L3MBTL1. AlphaScreen L3MBTL1–H3K9me1 peptide binding. Potency, µM (highest dose often 57.1 µM), without a hit: at the top dose activity, negative = inhibition, hits mostly inhibitors. 0.66% of 230,000 active; further: on the % scale 0 is the no-effect control and ±100 the full control effect; nearly all actives have a fitted effect of over 60% in size
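L3MBTL1 (50 nM) pre-complexed 30 min with biotinylated H3(1-15)K9me1 peptide (75 nM), then compounds added for 30 min at room temperature; AlphaScreen streptavidin donor/nickel chelate acceptor beads (10 ug/mL final) read after 30 min dark incubation.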
HP1b binding inh = HP1-beta chromodomain-methylated histone interaction inhibition. Potency, µM (series often up to 114 µM), for the others: top-dose activity change, negative = inhibition, hits mostly inhibitors. AlphaScreen HP1-beta / biotin-H3K9me3 peptide binding. 0.56% of 390,000 active; further: nearly all actives have a fitted effect of over 70% in size
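AlphaScreen: HP1-beta (50 nM) preformed 30 min with biotin-H3(1-18)K9me3 peptide (50 nM) in PBS pH 7.4, 0.01% Tween-20. Compound added for 30 min at RT, then streptavidin donor/nickel chelate acceptor beads (10 ug/mL) for 30 min.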
* = called active by the depositor; ? = inconclusive; · = no result given; ! = repeats disagree; [ ] = another dose, or the depositor's remark. Most compounds without a hit are left out; they make up all but 12% or so of the library. The call rests on the fitted dose curve; in most records, active means well fitted curve in the direction sought with a large enough effect; inconclusive means small, poorly fitted or top-dose-only effect, or another doubt; inactive means no such curve, though single readings can be large; an effect the other way counts as inactive or inconclusive. Potency means the concentration at half of the fitted maximal effect.

SMILES	BAZ2B block	JMJD2A Tudor inh	G9a block	Sfp PPTase inh	L3MBTL1 block	HP1b binding inh
O=C(NNS(=O)(=O)c1ccccc1[N+](=O)[O-])c1ccc(F)cc1	-3%	-31%	·	5%	10%	43%
Cc1ccc(NC(=O)c2ccc(Cn3cc(Cl)cn3)o2)c(C)c1	-6%	·	·	-5%	·	·
C[C@@H](NC(=O)c1coc(=O)c(Br)c1)c1ccccc1	1%	-9%	-13%[59 µM]	11%	-9%	15%
O=C(/C=C/c1ccc(NC(=O)c2ccccc2-c2ccccc2C(=O)O)cc1)c1ccccc1	?	-32%	·	-5%	-10%	18%
COc1ccccc1Nc1sc(C(=O)c2ccc3c(c2)OCO3)c(N)c1S(=O)(=O)c1ccccc1	4%	-23%	2%[59 µM]	·	·	26%[57 µM]
CCOc1ccc(NC(=O)Cn2c(=O)n(-c3ccc(C)cc3)c(=O)c3cc(OC)c(OC)cc32)cc1	2%	-2%	4%[59 µM]	·	·	35%
C/C(CC(C)C)=N\Nc1ccc(S(N)(=O)=O)cc1[N+](=O)[O-]	·	?	?	0%	·	-8%
O=C1[C@H]2[C@H]3[C@H](O)[C@H](O)C/C(=N/OCc4ccccc4)[C@H]3CC[C@@H]2C(=O)N1c1cccc(Oc2ccccc2)c1	·	·	·	2%	·	·
COc1ccc(-n2c(=O)c3ccccc3c3ccccc3c2=O)c(OC)c1	-8%	-30%	10µM*	5%	-5%	30%
COc1ccc(N2CCN(C(=O)COC(=O)c3ccc(C)o3)CC2)cc1	-9%	-17%	50µM*	·	-6%	6%
Brc1ccccc1OCCCCCN1CCOCC1	56µM*	4.5µM*	40µM*	-28%	·	?
O=C(CSCC(=O)Nc1ccccc1)N/N=C/c1c(O)ccc2ccccc12	-2%	-31%	1.6µM*	-7%	-4%	17%
COC(=O)c1ccc(Cn2c(C)cc(C)[n+]2C)o1	?	40µM*	?	-18%	·	21%
Cc1ccc2c(c1)c1c(c(=O)n(Cc3ccccc3)c(=O)n1Cc1cccc(F)c1)n2C	1%	6%	-7%[59 µM]	·	·	25%
COc1cc(OC)cc(N2C(=O)CSC23C(=O)Nc2ccccc23)c1 (configuration not stated)	-10%	3%	?	·	·	33%
Cc1csc(NC(=O)c2cc3ccccc3o2)n1	9%	-19%	2%[12.7 µM]	·	-5%	30%
COc1ccc(NC(=O)C(NS(=O)(=O)c2ccc3c(c2)CCCC(=O)N3)C(C)C)c(OC)c1 (configuration not stated)	-3%	-22%	-6%[59 µM]	·	·	22%
CCC(Oc1ccccc1)C(=O)NC1CCSC1=O (configuration not stated)	-15%	-2%	45µM*	12%	0%	49%
CCCCn1c(N)c(N(CCOC)C(=O)c2cc3c(s2)CCCCC3)c(=O)[nH]c1=O	-10%	-14%	-27%	·	-5%	6%
CC1(C)Cc2c(sc3ncnc(NN)c23)CO1	79µM*	50µM*	19%	40µM*	-12%	20%
COc1ccccc1-c1cc(-c2ccccc2)nc(SC(C(N)=O)c2ccccc2)c1C#N (configuration not stated)	79µM*	-13%	-29%[59 µM]	-16%	2%	38%
Cc1nnc(N2C(=O)C(O)=C(C(=O)c3ccco3)C2c2cccc([N+](=O)[O-])c2)s1 (configuration not stated)	-12%	-28%	21%	13%	·	29%
COc1ccc(S(=O)(=O)N(CC(=O)NCCSc2ccccc2)c2ccc(C)cc2)cc1	-1%	-21%	-40%[59 µM]	·	·	1%
O=S(=O)(NCCN1CCOCC1)c1ccc(F)c(Cl)c1	-2%	14µM*	6%	-7%	·	11%
CCn1ccnc1CN1CCCC(CO)(Cc2cccc(OC)c2)C1 (configuration not stated)	89µM*	-25%	-6%	2%	-10%	17%
SMILES	BAZ2B block	JMJD2A Tudor inh	G9a block	Sfp PPTase inh	L3MBTL1 block	HP1b binding inh
Cc1cc2cc3c(cc2nc1SCc1ccc(C(=O)O)cc1)OCCO3	?	-33%	50µM*	-15%	-4%	19%
Cc1cc(C)cc(-n2nnn(C3C/C(=N/NC(N)=S)C4OCC3O4)c2=S)c1 (configuration not stated)	-22%	?	50µM*	56µM*	·	-15%
CN(C)c1ccc(/C=N/NC(=O)Cn2nnc3ccccc32)cc1	-27%	-12%	14µM*	-11%	-6%	-1%
COc1ccccc1-n1ccnc1SCC(=O)NCC1CCCO1 (configuration not stated)	-3%[57.1 µM]	8%	0%	11%	·	24%
Cc1ccc(S(=O)(=O)N2CCOCC2)cc1NC(=O)CN1CCN(c2ccc(O)cc2)CC1	?	25µM*	?	40µM*	-1%	?
COc1cc(NC(=O)c2cc([N+](=O)[O-])ccc2NC(=O)CNCc2ccccn2)cc(OC)c1	?	79µM*	0%	-14%	·	6%
O=C(NCCCn1ccnc1)/C(=C/c1ccc(Cl)cc1)NC(=O)c1ccccc1	50µM*	-31%	3%	11%	·	16%
O=S(=O)(Nc1ccc(Br)cc1)c1cccc2nonc12	-34%	-29%	79µM*	15%	·	7%
CC(O)(C#CCN1CCOCC1)c1ccccc1 (configuration not stated)	-2%	-16%	40µM*	20%	17%	16%
COc1ccc2[nH]c(C(=O)O)c(NS(=O)(=O)c3ccc(F)cc3)c2c1	-19%	-16%	?	10%	·	45%
Cc1ccc(NC(=O)CSc2nc3c(oc4ccccc43)c(=O)n2-c2ccc(F)cc2)c(C)c1	-1%	3%	7%[59 µM]	·	·	38%
O=C(COC(=O)c1ccc(Br)o1)NCc1ccc(Cl)cc1	·	-3%	·	·	?	28%
COC(=O)c1ccc(NC(=O)CN2C(=O)CNC2=O)cc1	2%	0%	13µM*	14%	·	39%
CCOc1ccc(NC(=O)CSc2nc(-c3ccccc3)c3cc(OCC)ccc3n2)cc1	-2%	-20%	-10%[59 µM]	·	·	12%
O=C(c1ccccc1)N1N=C(c2ccco2)CC1c1cccs1 (configuration not stated)	?	35µM*	·	-17%	-11%	?
Fc1ccc(/C=N/N2CCN(Cc3ccccc3)CC2)cc1	45µM*	?	79µM*	8%	-7%	?
CC(=O)C1=C(O)C(=O)N(c2ccc(Br)cn2)C1c1ccc(F)cc1 (configuration not stated)	56µM*	1.1µM*	·	?	9%	20%
COc1cc(CNc2ccc3[nH]c(=O)[nH]c3c2)ccc1OCc1ccc(Cl)cc1	-12%	-21%	·	-13%	2%	12%
CN1CCN(C(CNS(=O)(=O)c2ccc(Br)cc2)c2ccc3c(c2)OCO3)CC1 (configuration not stated)	0%	-16%	79µM*	·	-7%	19%
CCN1CCN(c2ccc(S(=O)(=O)N3CCCCC3)cc2NC(=O)Cc2ccc(Cl)c(Cl)c2)CC1	?	?	40µM*	·	-13%	-9%
CCC(CO)N=CC1=C(O)CC(C)(C)CC1=O (configuration not stated)	-1%	-11%	71µM*	8%	-2%	20%

Source: PubChem BioAssay (National Center for Advancing Translational Sciences (NCATS))
